Among the data in PubChem BioAssay AID2806 (Sanford-Burnham Center for Chemical Genomics, 2010) are inhibition values, retold here.

The structures appear in SMILES notation. Among all 330,000 compounds or so, about 660 (0.2%) were called active. What follows is part of a selection rich in actives, with near analogues and random picks from the rest. Values without a mark were called inactive.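 How the source made its calls: active means inhibition of at least 40% at 10 µM in the primary screen; inactive means the rest.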

For this test, the system named is intestinal alkaline phosphatase [Mus musculus]. The test can be described thus: inhibitors of mouse IAP, primary screen, biochemical, luminescence, uHTS (AID 2806).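 Further: plate controls were DMSO with enzyme for no effect and no enzyme wells for full effect.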 To be noted: purified mouse IAP, CDP-Star luminescence, 30 min; at 10 µM; active compounds read high.
Turning to `COc1ccc(N2C(=O)/C(=C/c3ccco3)C(=O)NC2=S)cc1`, the inhibition was 42.1% (active). In the case of `CNCC(O)c1cc(F)c(OCc2ccccc2)c(OCc2ccccc2)c1F` (stereo not given), the inhibition was 5.2%. Turning to `O=C1NC(=O)N(Cc2ccco2)C(=O)/C1=C\c1ccc(-c2ccc(F)cc2)o1`, the inhibition is 64.1% (active).

For `Oc1ccc2c3c1OC1[C@H](O)CC[C@@]4(O)[C@@H](C2)N(CC2CC2)CC[C@]314` (stereo not given in full), the inhibition is 1.2%. Regarding `O=Cc1cn(Cc2ccc(F)cc2Cl)c2ccccc12`, the inhibition is -2%.

Turning to `COc1cccc(N2C(=O)NC(=O)/C(=C\c3ccc([N+](=O)[O-])s3)C2=O)c1`, the inhibition is 34.9%. Turning to `CSc1ccc(C(=O)C2CCCN(Cc3ccn[nH]3)C2)cc1` (stereo not given), the inhibition was -3.6%. As to `COC(=O)C1=C(c2cc3ccccc3s2)C[C@@H]2CC[C@H]1N2C(=O)NCc1cccc2ccccc12`, the inhibition was 1%. In the case of `O=C1NC(=O)N(Cc2ccco2)C(=O)/C1=C\c1cccn1CCOc1ccccc1`, the inhibition was 40.7% (active). Consider `Cc1cc(C(=O)OCC(=O)Nc2c(F)cccc2F)c(C)n1C1CC1`, for which the inhibition is 7.2%.

Turning to `CC1CCCCN1Cc1cccnc1` (stereo not given), the inhibition was 0.7%. In the case of `O=C(O)COc1ccccc1/C=C1\C(=O)NC(=O)N(CCC2=CCCCC2)C1=O` it was 0.6%; in that of `O=C1NC(=O)N(c2ccccc2)C(=O)/C1=C/c1ccc([N+](=O)[O-])s1`, 26.5%. On to `COc1ccc2c(c1)[C@]13CCCCC1C(C2)N(C)CC3` (stereo not given in full), for which the inhibition is 0.8%. For `O=C1NC(=O)N(CCc2ccc(F)cc2)C(=O)/C1=C/C=C/c1ccccc1`, the inhibition was 1.6%.
